In PubChem BioAssay one finds z-score data, which are given here for 28 compounds.

The structures appear in SMILES notation.

This assay in a line: compound effects on hepatocellular carcinoma cell viability – HepG2, calcein-AM fluorescence, 48 h, basal, profiling panel (AID 1164). Also: test concentration not given here. The conditions noted are these: higher = more signal.
Regarding `C=CCC(OC(C)=O)[C@@H]1[C@@H](N(Cc2ccc(-c3ccccc3)cc2)C(=O)Cc2ccc(OC)cc2)c2cc(OCCCO)ccc2N1C(=O)c1ccc2ccccc2n1` (stereo partly drawn), the z-score is 0.978.
With `COc1ccc(C#Cc2ccc3c(c2)[C@]2(C(=O)N3)[C@H](C(=O)NC[C@H](O)c3ccccc3)[C@H]3C(=O)O[C@H](c4ccccc4)[C@H](c4ccccc4)N3[C@@H]2c2ccc(OCCO)cc2)cc1`, the z-score is -0.425.
On to `COCCOC(=O)N1C(=O)[C@@]2(c3cc(C#CC4(O)CCCCCC4)ccc31)[C@H](C(=O)N1CCCCCCC1)[C@H]1C(=O)O[C@H](c3ccccc3)[C@H](c3ccccc3)N1[C@@H]2c1ccccc1OCCO`, for which the z-score was 0.504.
In the case of `COC(=O)c1ccc(OC)c(/C=C\CC(OC(C)=O)c2ccccc2)c1` (stereo not drawn), the z-score was -0.753.
In the case of `Cc1ccc([C@H]2C(C(=O)O)=C[C@@H](C)N2S(=O)(=O)c2ccc(C)cc2)cc1`, the z-score is -0.173.
Under `NCCCCCCNC(=O)[C@H]1C[C@H]2C(=O)NCC(=O)N2[C@H]1c1cccc(OCCO)c1` stands 0.674; under `COc1ccc(CCN2C(=O)[C@@]3(Cc4ccccc42)c2ccccc2C(=O)N(Cc2ccccc2Cl)[C@H]3c2ccc(CO)cc2)cc1`, 0.589.
Under `C=CC[C@@H](OC(=O)Nc1ccc(OC)cc1)c1ccc(O)c2ccccc12` stands -2.
As to `CC(C)C[C@@H]1NC(=O)[C@@H]2C[C@H](C(=O)NCCCCCC[N+](C)(C)C)[C@H](c3ccc(O)cc3)N2C1=O`, the z-score was 0.145.
`O=C1C=CC(=O)[C@@H]2CC(COc3ccccc3)=C3[C@@H](CCc4ccccc4)OB(O)C[C@@H]3[C@H]12`: the z-score is -0.478.
In the case of `CN(C)CCCCNC(=O)[C@H]1C[C@H]2C(=O)N[C@@H](Cc3ccccc3)C(=O)N2[C@H]1c1ccc(O)cc1`, the z-score is -0.98.
Take `CCCC[C@H]1OB(O)C[C@H]2C1=C(C)C[C@H]1C(=O)N(Cc3ccccc3)C(=O)[C@H]12`: the z-score was -0.152.
For `C=C[C@@H](COC(C)=O)N(Cc1ccc([N+](=O)[O-])cc1)S(=O)(=O)c1ccc(Br)cc1`, the z-score is 0.452.
`COc1ccc([Si](C)(C)[C@@H]2[C@@H](CCn3cc([C@H](O)c4ccccc4)nn3)O[C@]3(C(=O)N(Cc4ccc(N5C(=O)c6cccc7cccc5c67)cc4)c4ccccc43)[C@H]2C)cc1`: the z-score was -0.394.
With `CC(C)(C)OC(=O)CC[C@@]1(C(=O)NCCN2CCOCC2)N=C(c2ccc(OCCCO)cc2)O[C@@H]1c1ccccc1`, the z-score is 0.564.
For `O=C1O[C@@H](c2ccccc2)[C@@H](c2ccccc2)N2[C@@H](c3ccccc3OCCO)[C@]3(C(=O)Nc4ccc(C#CC5(O)CCCCCC5)cc43)[C@@H](C(=O)Nc3nc4ccccc4s3)[C@H]12` the value was -3.
Turning to `COCCOC(=O)N1C(=O)[C@@]2(c3cc(C#CCNC(N)=O)ccc31)[C@H](c1ccc(OCCO)cc1)N1[C@H](c3ccccc3)[C@H](c3ccccc3)OC(=O)[C@H]1[C@@H]2C(=O)N1CCc2cc(OC)c(OC)cc2C1`, the z-score is 0.34.
`CCOC(=O)C[C@H]1[C@H](OC(=O)c2ccc(C(=O)c3ccccc3)cc2)[C@@H](NC(=O)C2CCCCC2)c2cc(OCCCO)ccc2N1C(=O)c1ccccc1`: the z-score was 0.431.
Take `CC(C)=CCCC(C)=CC(O)C1C=CC2C(=O)N(c3ccccc3)C(=O)C2N1Nc1ccccc1` (stereo not drawn): the z-score was -0.731.
On to `COC(=O)[C@@]1(Cc2ccc(OC)cc2)[C@H]2c3cc(C(=O)N4CCCC4)n(CCc4c[nH]c5cc(F)ccc45)c3C[C@H]2CN1C(=O)c1ccccc1`, for which the z-score was 0.172.
Turning to `Cc1ccc(F)cc1S(=O)(=O)N[C@@H]1CCN(Cc2ccc(-c3ccccc3)cc2)C1`, the z-score was -4.73.
As for `COC(=O)[C@@]1(Cc2ccc(OC)cc2)[C@H]2c3cc(C(=O)N(C)C)n(Cc4c(OC)[nH]cc(C)c4=O)c3C[C@H]2CN1C(=O)c1ccccc1`, the z-score was 1.17.
`[N-]=[N+]=Nc1ccccc1[C@H]1OC(c2ccc(OCCCO)cc2)=N[C@@]1(CCS(=O)(=O)c1ccccc1)C(=O)O`: the z-score is -0.0825.
On to `COC(=O)c1ccc(C(O)C2C=CC3C(=O)N(C)C(=O)C3N2NC(=O)OC(C)(C)C)o1` (stereo not drawn), for which the z-score was 0.0285.
For `CC=CC(O)C1C=CC2C(=O)N(c3ccccc3)C(=O)C2N1Nc1ccc(C(C)C)cc1` (stereo not drawn) the value was 0.645; for `O=C1C[C@@](C(=O)NC2CC2)(c2ccc([N+](=O)[O-])cc2)[C@@H](c2ccc(CO)cc2)N1CC12CC3CC(CC(C3)C1)C2`, -1.94; for `COc1ccc(C(O)C2C=CC3C(=O)N(C)C(=O)C3N2Nc2ccccc2)cc1OCc1ccccc1` (stereo not drawn), -0.269.
Regarding `[N-]=[N+]=NCc1ccccc1C[C@@]1(C(=O)N2CCOCC2)N=C(c2ccc(OCCCO)cc2)O[C@@H]1c1ccccc1CN=[N+]=[N-]`, the z-score was 1.29.
